This is a sample that favours compounds with a hit; in the whole collection about 4.7% have one here.
D1 antagonist = human D1 dopamine receptor antagonism; HEK293 TREx D1 cells, calcium flux, dopamine EC80; active compounds read low; activity change, negative = inhibition, % at 10 µM; 3.2% of 360,000 active; in the data active = activity change below about -30%; also: % is scaled to controls: 0 for no effect and ±100 for the full control effect
Target sequence (P21728 whole entry, looked up): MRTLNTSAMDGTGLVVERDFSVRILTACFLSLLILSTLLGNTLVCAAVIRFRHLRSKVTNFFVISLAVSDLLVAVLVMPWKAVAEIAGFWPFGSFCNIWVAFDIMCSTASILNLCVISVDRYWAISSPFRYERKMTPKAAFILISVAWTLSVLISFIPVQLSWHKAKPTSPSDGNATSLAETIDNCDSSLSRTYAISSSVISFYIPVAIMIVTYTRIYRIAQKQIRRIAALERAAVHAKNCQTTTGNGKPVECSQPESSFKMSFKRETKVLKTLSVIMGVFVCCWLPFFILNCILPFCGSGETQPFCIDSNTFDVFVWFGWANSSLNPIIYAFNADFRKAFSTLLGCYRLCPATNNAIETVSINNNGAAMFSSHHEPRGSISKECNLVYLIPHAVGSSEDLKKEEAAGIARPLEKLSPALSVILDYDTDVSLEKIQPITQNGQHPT
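Allosteric or orthosteric antagonism assessed as attenuation of the calcium response to EC80 dopamine, added 180 s after compound, in induced HEK293 Trex D1 cells loaded with no-wash calcium dye.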
D1 PAM = human D1 dopamine receptor positive modulation; P21728; HEK293 TREx D1 cells, calcium flux, dopamine EC20 potentiation; potentiation, % at 10 µM; 0.036% of 360,000 active; in the data active = potentiation above about 30%; also: 0% is about no effect
TRHR ag = TRH receptor (human) agonism; P34981; TRHR cells, calcium flux fluo-8, FDSS agonist mode; 0.18% of 360,000 active; activation, % at 2 µM; also: 0% is about no effect
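Steps: seed TRHR cells overnight; add fluo-8 no-wash Ca dye, RT 30 min–1.5 h; record 10 s baseline; pin-transfer compounds; monitor fluorescence 1 cycle/s for the agonist window. Calcium increases flag candidate agonists.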
D1 agonist = agonists of human D1 dopamine receptor; activation, % at 2 µM; HEK293 T-REx D1 cells, calcium flux, agonist mode; P21728; 1% of 360,000 active; also: 0% is about no effect
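Agonism was scored from calcium flux recorded over 180 s (1 read/s) after pintool compound addition, following a 10-cycle baseline. Cells were inducible force-coupled HEK293 TREx D1, plated overnight at 30 C and loaded with no-wash calcium dye.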
TRHR PAM = allosterically enhances the human TRH receptor; P34981; TRHR cells, fluo-8 calcium fluorescence, EC20 TRH enhancement; enhancement, % at 2 µM; 0.66% of 360,000 active; AID 493056; in the data active = enhancement above about 30%; also: 0% is about no effect
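Enhancer read-out: after compound pinning and an initial kinetic agonist-mode read, an EC20 of TRH (10 nM final) was injected and fluo-8 calcium signal (Ex 480/Em 530) followed at 1 s/cycle for 100 cycles in TRHR-expressing cells.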
Active calls of the source: *. Rule as the data show it, unless noted: active = activation above about 30%; inactive = the rest.

Screening O=C(Nc1ccc(F)cc1F)N1CCCN(c2ccc(C(F)(F)F)cn2)CC1 returned D1 antagonist -13, D1 PAM -2, TRHR ag 0, D1 agonist 10 and TRHR PAM -3.
`COc1ccc(CN2CCN(Cc3c[nH]c4ccccc34)CC2CCO)c(F)c1` (stereo not drawn) gave D1 antagonist -36*, D1 PAM -11, TRHR ag 1, D1 agonist 15 and TRHR PAM 1.
Cc1ccc2c(=O)c(C(=O)c3ccc(F)cc3)cn(CC(=O)NCc3ccccc3Cl)c2n1 was read as D1 antagonist -5, D1 PAM -4, TRHR ag -1, D1 agonist 2 and TRHR PAM -1.
For O=C(COc1ccc(C(=S)N2CCOCC2)cc1Cl)Nc1ccccc1Cl the results were D1 antagonist 14, D1 PAM -3, TRHR ag 1, D1 agonist 8 and TRHR PAM 34*.
`CCOc1ccc(NC(=O)CCS(=O)(=O)c2ccc3c(c2)n(C)c(=O)c(=O)n3C)cc1` gave D1 antagonist 1, D1 PAM -1, TRHR ag 2, D1 agonist -1 and TRHR PAM -1.
Screening O=C(CSc1c2c(nc3ccccc13)CCC2)Nc1ccc(F)cc1F returned D1 antagonist -36*, D1 PAM -2, TRHR ag -1, D1 agonist -1 and TRHR PAM -8.
Screening COc1ccc(CN2CCC(CO)(Cc3cccc(C(F)(F)F)c3)CC2)cc1Cn1cccn1 returned D1 antagonist -21, D1 PAM -6, TRHR ag 0, D1 agonist 34* and TRHR PAM -1.
Screening O=S(=O)(c1cccc(-c2nnc3n2CCCCC3)c1)N1CCCC1 returned D1 antagonist -11, D1 PAM -2, TRHR ag 1, D1 agonist 2 and TRHR PAM 34*.
For C/C(CC(=O)Nc1ccc2c(c1)OCCO2)=N\NC(=O)COc1ccccc1 the results were D1 antagonist -4, D1 PAM 1, TRHR ag 0, D1 agonist 1 and TRHR PAM 37*.
Screening COCCC1CCCCN1C(=O)c1cc(COc2cccc(C(C)=O)c2)on1 (stereo not drawn) returned D1 antagonist -49*, D1 PAM -8, TRHR ag 0, D1 agonist 12 and TRHR PAM 0.
CNC(=O)C1CC(=O)N(Cc2ccc3c(c2)OCO3)C(=Nc2ccc(OC)cc2)S1 (stereo not drawn) was read as D1 antagonist -30*, D1 PAM -6, TRHR ag -1, D1 agonist 10 and TRHR PAM 17.
For COc1ccc(-n2c(SCC(=O)NCc3ccco3)nc3sc4c(c3c2=O)CCN(C)C4)cc1 the results were D1 antagonist -16, D1 PAM 3, TRHR ag 0, D1 agonist 2 and TRHR PAM -5.
For CN(C)CCNC(=O)c1ccc(CS(=O)(=O)c2c(Cl)cccc2Cl)o1 the results were D1 antagonist 25, D1 PAM -3, TRHR ag 0, D1 agonist 5 and TRHR PAM 1.
Screening COc1cccc(/C=C/C(=C2/C(=O)N(c3ccccc3)N=C2C)c2ccc(Br)cc2)c1OC returned D1 antagonist -85*, D1 PAM -11, TRHR ag 0, D1 agonist 0 and TRHR PAM -23.
COc1ccccc1C(CNC(=O)CNC(=O)c1ccc(Cl)c(Cl)c1)N1CCCC1 (stereo not drawn) was read as D1 antagonist -38*, TRHR ag 0, D1 agonist 9 and TRHR PAM -1.
Screening COc1ccc(C(=O)COC(=O)C2CCN(S(=O)(=O)c3cccc4cccnc34)CC2)cc1 returned D1 antagonist -70*, D1 PAM -6, TRHR ag 1, D1 agonist 5 and TRHR PAM 7.
COc1cc2[nH]c(C(=O)N3CCc4ccccc4C3)cc2c(OC)c1OC was read as D1 antagonist 1, D1 PAM -3, TRHR ag 0, D1 agonist 1 and TRHR PAM 9.
CCOc1ccccc1NC(=O)C(Cc1ccccc1)NS(=O)(=O)c1ccc2c(c1)oc(=O)n2C (stereo not drawn) was read as D1 antagonist 4, D1 PAM 0, TRHR ag 0, D1 agonist 0 and TRHR PAM -6.
Screening Cc1ccc(NC(=O)Cn2c(=O)n(CCC(=O)N3CCc4ccccc4C3)c(=O)c3ccccc32)c(C)c1 returned D1 antagonist 11, D1 PAM 0, TRHR ag -1, D1 agonist 0 and TRHR PAM 13.
For CCCNC(=O)c1ccc(Cn2c(SCC(=O)NC(C)C)nc3ccccc3c2=O)cc1 the results were D1 antagonist -3, D1 PAM 0, TRHR ag 0, D1 agonist 2 and TRHR PAM 8.
Screening COc1ccccc1N1CCN(c2ccc(NC(=O)c3ccc(C)cc3)cc2C(=O)O)CC1 returned D1 antagonist 13, D1 PAM -1, TRHR ag 0, D1 agonist 1 and TRHR PAM 0.
For COc1cccc(CNC(=O)c2ccc(Cl)c(S(=O)(=O)N3CCOCC3)c2)c1 the results were D1 antagonist -34*, D1 PAM -11, TRHR ag -1, D1 agonist 2 and TRHR PAM -7.
CCc1ccccc1-n1nnnc1SCC(=O)Nc1cc(C)on1 was read as D1 antagonist -2, D1 PAM -1, TRHR ag -1, D1 agonist -1 and TRHR PAM 8.
For COCc1[nH][nH]c(=O)c1C=Nc1ccc(OC(F)(F)F)cc1 the results were D1 antagonist -33*, D1 PAM -4, TRHR ag 0, D1 agonist 2 and TRHR PAM -1.
`O=C(Cn1c(=O)nc(-c2ccccc2F)c2cc(Cl)ccc21)Nc1ccccc1C(F)(F)F` gave D1 antagonist 16, D1 PAM 0, TRHR ag 0, D1 agonist 5 and TRHR PAM 16.
N#Cc1cc2c(nc1SCc1ccccc1)CCCCC2 was read as D1 antagonist 5, D1 PAM -2, TRHR ag 0, D1 agonist 12 and TRHR PAM 8.
Screening O=C(Nc1cccc([N+](=O)[O-])c1)Nc1cccc([N+](=O)[O-])c1 returned D1 antagonist -45*, D1 PAM -9, TRHR ag 0, D1 agonist 37* and TRHR PAM -14.
For Nc1cc(S(=O)(=O)N2CCCCC2)ccc1N1CCCCC1 the results were D1 antagonist -21, D1 PAM -6, TRHR ag 0, D1 agonist 8 and TRHR PAM 0.

Screens: PubChem BioAssay, National Center for Advancing Translational Sciences (NCATS)
